Experimental data from PubChem BioAssay (NCATS).
Inconclusive results are not listed. Unmarked numbers belong to inactive results. Activity calls are given as the source filed them. The call rests on the fitted dose curve; in most records, active means well fitted cell-killing curve with a large enough effect; inconclusive means small, poorly fitted or top-dose-only effect, or effect the other way; inactive means flat fitted curve, though single readings scatter. Where a SMILES comes first, the peptide text is derived from it. [ ]: non-standard residue; d: D form.

What follows are compounds tested on CASKI (assay: Primary qHTS to identify gynecologic anti-cancer compounds using libraries of approved drugs and bioactive compounds (AID 1345084; further: nearly all actives have a fitted effect of over 55% in size)). Settings: Gynecologic cancer cell panel viability, ATPlite luminescence, 48 h; series mostly up to 57.5 µM; activity change, negative = cytotoxicity: at the top concentration.
Method in brief: (§1)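 48 h compound exposure at 37 C, 5% CO2; five-point qHTS. ATPlite luminescence readout of cell ATP.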
On the % scale 0 is the no-effect control and ±100 the full control effect.

| Structure (SMILES) | activity change, negative = cytotoxicity |
| --- | --- |
| C=C1C2=CC(O)C(C)C1(C)CC/C(C)=C/CCC1(C)OC1C2=O (stereo unspecified) | 6.38% [at 38.5 µM] |
| C[C@H]1CN(C[C@H](Cc2ccccc2)C(=O)NCC(=O)O)CC[C@@]1(C)c1cccc(O)c1 | 0.783% |
| Cn1c(=O)cc(N2CCCC(N)C2)n(Cc2ccccc2C#N)c1=O (stereo unspecified) | 7.44% |
| CCC[C@@H]1C[C@@H](C(=O)N[C@@H]([C@H]2O[C@H](SC)[C@H](OP(=O)(O)O)[C@@H](O)[C@H]2O)[C@H](C)Cl)N(C)C1 | 11.1% [at 25.3 µM] |
| COc1cc(/C=C/CO)ccc1O[C@@H]1O[C@H](CO)[C@@H](O)[C@H](O)[C@H]1O | 7.41% [at 38.5 µM] |
| CC1(O)CCC2C(C(=O)O)=COC(OC3OC(CO)C(O)C(O)C3OC(=O)/C=C/c3ccc(O)cc3)C21 (stereo unspecified) | 0.915% [at 25.3 µM] |
| C[C@@H](Nc1cc(NS(=O)(=O)N2CCC2)nc(SCc2cccc(F)c2F)n1)[C@@H](O)CO | 8.39% |

The compounds below were run on Es-2 in the same assay as above. Settings: Gynecologic cancer cell panel viability, ATPlite luminescence, 48 h; series mostly up to 57.5 µM; activity change, negative = cytotoxicity: at the top concentration.
Method in brief: as §1

| Structure (SMILES) | activity change, negative = cytotoxicity | Potency |
| --- | --- | --- |
| COc1ccc(C(OC2OC(CO)C(O)C(O)C2O)C(C)O)cc1 (stereo unspecified) | 4.26% [at 38.5 µM] |  |
| CCOC(=O)N1CCC(NCCNC(=O)c2ccccc2C)CC1 | -2.14% |  |
| CCC(C)C(=O)O[C@@H]1[C@@H](O)[C@@H](O[C@H]2O[C@H](CO)[C@@H](O)[C@H](O)[C@H]2O)O[C@H](CO)[C@H]1O (stereo partly specified) | 0.589% [at 25.3 µM] |  |
| Nc1ncnc2c1ncn2[C@H]1CCCO1 | 4.03% |  |
| COc1cc(-c2cccc(O)c2)cc2c1OCO2 | 12.1% |  |
| Nc1nc(CC(=O)Nc2ccc(CCNCC(O)c3ccccc3)cc2)cs1 (stereo unspecified) | 2.46% |  |
| O=C(/C=C/c1c(C(=O)O)[nH]c2cc(Cl)cc(Cl)c12)Nc1ccccc1 | -0.905% |  |
| CC1CCC2C(C)(C)C(O)CCC2(C)C12Cc1c(O)cc3c(c1O2)CN=C3N (stereo unspecified) | -1.05% [at 38.5 µM] |  |
| CC[C@H]1OC(=O)C[C@@H](O)[C@H](C)[C@@H](O[C@@H]2O[C@H](C)[C@@H](O)[C@H](N(C)C)[C@H]2O)[C@@H](CCN2C[C@H](C)C[C@H](C)C2)C[C@@H](C)C(=O)/C=C/C(C)=C/[C@@H]1CO[C@@H]1O[C@H](C)[C@@H](O)[C@@H](OC)[C@H]1OC | 9.78% |  |
| C[C@]12C=CC(=O)C=C1CC[C@@H]1[C@@H]2[C@@H](O)C[C@@]2(C)[C@H]1CC[C@]2(O)C(=O)COC(=O)CCC(=O)O | 0.871% |  |
| CC(C)=CCc1ccc(Oc2c(O)cc(C)cc2CO)c(C(=O)O)c1O | -1.32% [at 38.5 µM] |  |
| NS(=O)(=O)NCCNc1nonc1C(=Nc1ccc(F)c(Br)c1)NO |  | inactive |
| CCC(=O)NS(=O)(=O)c1ccc(-c2c(-c3ccccc3)noc2C)cc1 | -0.645% |  |
| CC(=O)OC1C(O)C(C)=C(CCC(C)CC(=O)O)C2(C)CCCC(C)(C)C12 (stereo unspecified) | 6.09% [at 38.5 µM] |  |
| COC1=CC(=O)O[C@@H](/C=C/c2ccccc2)[C@@H]1O | 12.3% |  |
| C[C@@H]1O[C@@H](O[C@@H]2[C@@H](O)[C@@H](O)[C@H](O[C@@H]3[C@@H](O)[C@@H](O[C@]4(CO)O[C@H](CO)[C@@H](O)[C@@H]4OC(=O)/C=C/c4ccc(O)cc4)O[C@H](CO)[C@H]3OC(=O)/C=C/c3ccc(O)cc3)O[C@H]2C)[C@H](O)[C@H](O)[C@H]1O | 1.92% [at 11.6 µM] |  |
| COC(=O)[C@@H]1C2CC3c4[nH]c5ccccc5c4CCN3CC2CC[C@@H]1O (stereo partly specified) | 2.44% |  |
| C[C@@H]1O[C@@H](O[C@H]2[C@H](OC(=O)[C@]34CCC(C)(C)C[C@H]3C3=CCC5[C@@]6(C)CC[C@H](O[C@@H]7O[C@H](CO[C@@H]8OC[C@H](O)[C@H](O)[C@H]8O)[C@@H](O)[C@H](O)[C@H]7O)C(C)(C)C6CC[C@@]5(C)[C@]3(C)C[C@H]4O)OC[C@@H](O)[C@@H]2O)[C@H](O)[C@H](O)[C@H]1O[C@@H]1OC[C@H](O)[C@H](O[C@@H]2OC[C@@H](O)[C@H](O)[C@H]2O)[C@H]1O (stereo partly specified) | -2.02% [at 6.55 µM] |  |
| CC(=O)N[C@H](Cc1ccc(O)cc1)C(=O)N[C@H](CCCN=C(N)N)C(=O)N[C@H](Cc1ccccc1)C(N)=O (Ac-[dY]-[dR]-[dF]-NH2) | -1.44% |  |
| CC(NCc1ccc(OCc2cccc(F)c2)cc1)C(N)=O (stereo unspecified) | 0.238% |  |
| Cc1coc2c1CC1OC1(C)CCC1OC1(C)C2 (stereo unspecified) | -0.239% |  |
| C[C@]12CCC[C@](C)(C(=O)O)C1CCC13C=C(CO)C(CCC12)C3 (stereo partly specified) | 6.27% [at 38.5 µM] |  |
| COc1cc(/C=C/C(=O)OC(C)(C)C(OC2OC(CO)C(O)C(O)C2O)C(=O)OCc2ccc(OC3OC(CO)C(O)C(O)C3O)cc2)ccc1O (stereo unspecified) | 0.123% [at 25.3 µM] |  |
| COc1cc2c(cc1OC)CN(C(=O)[C@@H](NCc1ccncc1)C(C)(C)C)CC2 | -0.323% |  |
